# Source: the supplement of paper PMC10127200
# Structures can show the parent of a compound that is named as a salt.
# Tests used:
# Experiment in all cases: Euclidean distance of Cell Painting phenotypic profile (signed KS, 77 features) to DMSO centroid (dimensionless distance); 5 or 10 uM (library dependent); higher = stronger phenotypic change vs DMSO (phenoactivity)
# Details in all cases: 48 h
# 786-O = tested on: 786-O
# In short: (§1)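 Phenoactivity is computed as Euclidean distance to the median vehicle profile. The profiles, drawn from 77 Harmony features scored as signed Kolmogorov-Smirnov statistics versus same-plate vehicle wells, were corrected for plate position, correlation-weighted and replicate-averaged at the top dose. Stained cells were imaged confocally at 20X (9 fields/well) after 48 h with library compounds at 10 or 5 uM, 0.1% DMSO final, in five cancer lines and a healthy fibroblast line.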
# A549 = tested on: A549
# In short: as §1
# DU145 = tested on: DU145
# In short: as §1
# FB = tested on: FB
# In short: as §1
# HEPG2 = tested on: HEPG2
# In short: as §1
# OVCAR4 = tested on: OVCAR4
# In short: as §1
SMILES,Euclidean distance (786-O),Euclidean distance (A549),Euclidean distance (DU145),Euclidean distance (FB),Euclidean distance (HEPG2),Euclidean distance (OVCAR4)
O=C1NS(=O)(=O)c2ccccc21 [Saccharin],1.09,0.449,0.729,0.738,0.461,0.73
OCc1ccccc1 [Benzyl alcohol],1.29,0.876,0.897,1.21,1.52,1.19
C[C@@H](O[C@H]1OCCN(Cc2nn(P(=O)(O)O)c(=O)[nH]2)[C@H]1c1ccc(F)cc1)c1cc(C(F)(F)F)cc(C(F)(F)F)c1 [Fosaprepitant dimeglumine salt],1.86,1.37,1.18,1.21,1.4,0.995
Nc1nc2[nH]cnc2c(=S)[nH]1 [Thioguanine],1.65,2.5,1.48,0.807,3.13,2.12
CCCCCCCCCCC[C@@H](C[C@@H]1OC(=O)[C@H]1CCCCCC)OC(=O)[C@H](CC(C)C)NC=O [Orlistat],1.47,1.11,0.901,1.42,1.12,0.935
CN1CC(=O)N2[C@H](c3ccc4c(c3)OCO4)c3[nH]c4ccccc4c3C[C@@H]2C1=O [Tadalafil],1.16,0.906,0.404,0.948,0.78,1.22
COc1cc(/C=C/C(=O)N2CCN(CC(=O)N3CCCC3)CC2)cc(OC)c1OC [Cinepazide maleate],1.21,0.96,1.04,1.16,0.337,1.41
Cc1ccc(NC(=O)c2ccc(CN3CCN(C)CC3)cc2)cc1Nc1nc(-c2cccnc2)cs1 [Masitinib (AB1010)],2.6,2.76,2.65,3.16,2.4,2.08
CCCCCCCCCCCCc1ccc(S(=O)(=O)Nc2nncs2)cc1,1.69,1.57,0.932,1.16,,1.51
C[C@@H]1C(=O)O[C@H]2C[C@@]34[C@H]5C[C@@H](C(C)(C)C)[C@]36[C@@H](OC(=O)[C@@H]6O)O[C@@]4(C(=O)O5)[C@]21O [Ginkgolide A],0.788,1.51,1.93,1.46,,1.21
CN1C(C(=O)Nc2ccccn2)=C(O)c2ccccc2S1(=O)=O [Piroxicam],0.732,0.909,0.966,0.725,1.06,0.704
COc1cc(NS(=O)(=O)c2ccc(N)cc2)nc(OC)n1 [Sulphadimethoxine],1.31,1.11,1.61,1.62,,1.44
CCN(CC)CCOC(=O)C(c1ccccc1)c1ccccc1 [Adiphenine HCl],1.67,0.625,0.633,1.43,,0.992
O=C(NOCC(O)CO)c1cc(Br)c(F)c(F)c1Nc1ccc(I)cc1F (configuration not stated),1.97,2.76,1.78,2.89,,1.17
C[C@@]1(c2cc(-c3cncnc3)c(F)cc2F)CCSC(N)=N1,2.11,1.07,1.06,1.09,,0.965
CCOC(=O)[C@H](CCc1ccccc1)N[C@H]1CCCN2CCC[C@@H](C(=O)O)N2C1=O [Cilazapril Monohydrate],1.14,1.31,0.828,1.03,,1.38
CCCCOc1c(C(=O)c2c(F)cc(C)cc2F)c[nH]c2nncc1-2,1.55,2.16,1.61,1.37,,2.1
CCCCC(=O)O[C@]1(C(=O)CO)[C@@H](C)C[C@H]2[C@@H]3CCC4=CC(=O)C=C[C@]4(C)[C@@]3(F)[C@@H](O)C[C@@]21C [Betamethasone Valerate],1.33,1.98,2.2,1.71,0.591,2.13
CC(C)c1cnn2c(NCc3ccccc3)cc(NCCCCCCN)nc12,0.657,0.869,0.933,0.961,,1.08
CN(C)Cc1cccc(N=C(c2ccccc2)c2c(O)[nH]c3cc(C(=O)N(C)C)ccc23)c1,0.777,0.99,1.08,3.16,,1.3
Cc1ccc(-n2nc(C(C)(C)C)cc2NC(=O)Nc2ccc(OCCN3CCOCC3)c3ccccc23)cc1 [BIRB 796 (Doramapimod)],1.54,0.959,1.2,1.38,,1.21
CS(=O)(=O)c1cccc(CNc2nc(Nc3ccc4c(c3)CCC(=O)N4)ncc2C(F)(F)F)c1,3.16,2.6,3.07,3.24,,1.34
O=C(COc1ccc(C(=O)c2ccccc2)cc1)NC1CCN(Cc2ccccc2)CC1 [AdipoRon],0.958,0.958,0.661,0.817,1.11,0.793
COCCOc1ccc2c(c1)ncn2-c1ccc2cccc(N3CCC(N)CC3)c2n1,2.57,3.24,3.51,3.61,,3.88
c1cnc(NCc2ccc(CNc3ncccn3)cc2)nc1,1.17,0.784,0.977,0.642,0.488,1.22

SMILES,Euclidean distance (786-O),Euclidean distance (A549),Euclidean distance (DU145),Euclidean distance (FB),Euclidean distance (HEPG2),Euclidean distance (OVCAR4)
NS(=O)(=O)c1cc2c(cc1Cl)NCNS2(=O)=O [Hydrochlorothiazide],1.82,1.08,1.44,1.02,,0.927
Nc1cccc(-c2cc3c(Oc4cccc(O)c4)ncnc3[nH]2)c1,1.73,3.48,1.62,2.71,,3.29
CCc1c(C(=O)NCCc2ccc(N3CCCCC3)cc2)[nH]c2ccc(Cl)cc12,1.69,1.48,1.01,1.21,,1.47
C=CCc1cc(OC)c(O)c(C(=O)NCCO)c1 [Alibendol],2.26,0.655,0.743,0.938,,0.912
CN(C)CC/C=C1/c2ccccc2Sc2ccc(Cl)cc21 [Chlorprothixene],1.17,0.711,1.22,1.27,1.86,1.33
COc1cc2c(Oc3ccc(NC(=O)C4(C(=O)Nc5ccc(F)cc5)CC4)cc3F)ccnc2cc1OCCCN1CCOCC1,1.39,2.06,1.35,1.52,0.94,3.97
"c1ccc(C2CN3CCSC3=N2)cc1 (single isomer, unassigned; (-)) [(-)-Tetramisole]",1.24,1.23,0.518,0.965,,2.19
NC(=O)c1ncn([C@@H]2O[C@H](CO)[C@@H](O)[C@H]2O)c1N [Acadesine],1,1.3,0.856,1.35,,0.909
FC(F)c1nc2ccccc2n1-c1nc(N2CCOCC2)nc(N2CCOCC2)n1,2.56,3.64,3.69,2.87,2.24,3.13
CNC(=O)CN(CCN(CCN(CC(=O)[O-])CC(=O)NC)CC(=O)[O-])CC(=O)[O-].[Gd+3] [Gadodiamide],0.953,1.55,1.5,0.962,,1.1
NC(=O)Nc1cc(-c2cccc(F)c2)sc1C(=O)N[C@H]1CCCNC1,3.38,3.15,3.87,3.82,,4.24
NCCCCCC(=O)O,0.84,1.89,2.26,1.67,,1.43
O=S(=O)(NCCNC/C=C/c1ccc(Br)cc1)c1cccc2cnccc12,2.02,1.32,2.19,1.3,,1.89
C=CCn1c(=O)c2cnc(Nc3ccc(N4CCN(C)CC4)cc3)nc2n1-c1cccc(C(C)(C)O)n1,3.28,2.56,2.52,3.63,,3.95
C[C@@H]1CN(CC(=O)Nc2ccc3c(c2)Cc2cccc(-c4cc(=O)cc(N5CCOCC5)o4)c2S3)C[C@H](C)O1,1.16,1.25,1.41,1.37,,2.14
Clc1ccc(C2(c3ccc(-c4cn[nH]c4)cc3)CCNCC2)cc1,2.95,3.29,3.8,4.67,,3.48
CN(C)Cc1cccc(N/C(=C2\C(=O)Nc3cc(C(N)=O)ccc32)c2ccccc2)c1,1.11,1.06,1.33,2.56,,1.22
Nc1cc(C(Cl)=C(Cl)Cl)c(S(N)(=O)=O)cc1S(N)(=O)=O [Clorsulon],1.15,0.636,0.797,0.676,0.743,1.18
CCCNC(=O)Nc1ccc(Oc2ncnc3cc(OC)c(OC)cc23)cc1Cl,0.633,0.789,0.916,2.36,,1.05
CC(C)[C@H](O)C(=O)N[C@@H](C)C(=O)N[C@@H]1C(=O)N(C)CCc2ccccc21,1.12,1.34,1.12,1.22,,1.03
CC(C)C[C@@H](C(=O)N[C@H](C(=O)OC1CCCC1)c1ccccc1)[C@H](O)C(=O)NO [Tosedostat (CHR2797)],0.679,1.35,0.893,1.15,,1.27
C/C(=C\C(=O)OCCCCCCCCC(=O)O)C[C@@H]1OC[C@H](C[C@@H]2O[C@H]2[C@@H](C)[C@H](C)O)[C@@H](O)[C@H]1O [Mupirocin],1.8,0.693,0.636,0.92,0.693,1.35
Cc1ccc2c(=O)c3cccc(CC(=O)O)c3oc2c1C [DMXAA (Vadimezan)],2.33,0.921,1.14,1.4,,1.04
CCc1nc(N)nc(N)c1-c1ccc(Cl)cc1 [Pyrimethamine],1.19,3.4,,0.96,1.83,2.25
COc1cc(Nc2nc3ccccc3nc2NS(=O)(=O)c2ccc(NC(=O)c3ccc(C)c(OC)c3)cc2)cc(OC)c1,0.677,1.26,1.17,0.743,,1.07
